Inconclusive results are not listed. The source made the active and inactive calls. The calls were made as follows, unless noted: active = hit-call score of the fitted dose curve at least 0.9, where 1 is the maximum; inconclusive = response in the unintended direction; inactive = score below 0.9.
How the values were obtained:
[1] = biological target: human Peroxisome Proliferator-activated Receptor alpha (PPARa), PPARA (gene 5465) (UniProt Q07869); assay: ATG_PPARa_TRANS: Attagene TRANS-FACTORIAL HepG2 Assay for human Peroxisome Proliferator-activated Receptor alpha (PPARa) (AID 2283001);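 as to AC50: potency for gain of reporter signal over DMSO so agonist or activator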
Procedure, shortened: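 Cells (HepG2) are transfected with multiple reporter transcription units, exposed to chemical for 24 h, then total RNA is reverse-transcribed and amplified. Labelled products are quantified by capillary electrophoresis; induction is referenced to DMSO.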

[2] = biological target: human Peroxisome Proliferator-activated Receptor delta (PPARd), PPARD (gene 5467) (UniProt Q03181); assay: ATG_PPARd_TRANS: Attagene TRANS-FACTORIAL HepG2 Assay for human Peroxisome Proliferator-activated Receptor delta (PPARd) (AID 2283002)
Procedure, shortened: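 HepG2 cells transiently transfected with multiplexed GAL4-UAS reporter units and exogenous chimeric NR-Gal4 proteins; 24 h compound exposure. Reporter mRNA measured by RT-PCR, 6-FAM labelling, HpaI digestion and capillary electrophoresis; gain of signal versus DMSO.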

[3] = biological target: Peroxisome proliferator-activated receptor gamma (Homo sapiens) (UniProt P37231); assay: ATG_PPARg_TRANS: Attagene TRANS-FACTORIAL HepG2 Assay for human Peroxisome Proliferator-activated Receptor-gamma (PPARg) (AID 2283007)
Procedure, shortened: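 HepG2 cells transiently transfected with multiplexed GAL4-UAS reporter units and exogenous chimeric NR-Gal4 proteins; reporter mRNA quantified after 24 h compound exposure by RT-PCR, fluorescent labelling, HpaI digestion and capillary electrophoresis; gain-of-signal fitted versus DMSO baseline.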

[4] = biological target: Nuclear receptor subfamily 1 group I member 2 (Homo sapiens) (UniProt O75469); assay: ATG_PXR_TRANS: Attagene TRANS-FACTORIAL HepG2 Assay for human Pregnane X Receptor (PXR) (AID 2283008)
Procedure, shortened: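 Transactivation by exogenous PXR–GAL4 fusion measured as reporter transcript induction after 24 h compound treatment of transfected human HepG2 cells. Read-out via RT-PCR and capillary electrophoresis of labelled fragments, fitted upward relative to DMSO.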

[5] = biological target: human RAR-related Orphan Receptor beta (RORb), RORB (gene 6096) (UniProt Q92753); assay: ATG_RORb_TRANS: Attagene TRANS-FACTORIAL HepG2 Assay for human RAR-related Orphan Receptor beta (RORb) (AID 2283010)
Procedure, shortened: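 Transfect HepG2 with multiple GAL4-UAS reporter transcription units; dose chemicals for 24 h; isolate RNA, reverse-transcribe and PCR-amplify reporter sequences; label, digest and resolve fragments by capillary electrophoresis; fit increases relative to DMSO.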

[6] = biological target: Retinoic acid receptor RXR-alpha (Homo sapiens) (UniProt P19793); assay: ATG_RXRa_TRANS: Attagene TRANS-FACTORIAL HepG2 Assay for human Retinoid X Receptor alpha (RXRa) (AID 2283012)
Procedure, shortened: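 Measures exogenous chimeric NR-GAL4 activity in transfected HepG2 liver cells after 24 h of dosing. Induced reporter mRNA was detected by RT-PCR with capillary electrophoresis, and gain of signal was analysed against DMSO.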

[7] = biological target: human Retinoid X Receptor beta (RXRb), RXRB (gene 6257) (UniProt P28702); assay: ATG_RXRb_TRANS: Attagene TRANS-FACTORIAL HepG2 Assay for human Retinoid X Receptor beta (RXRb) (AID 2283013)
Procedure, shortened: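 Chimeric receptor-Gal4 activity was assessed in transiently transfected human HepG2 cells after 24 h exposure. Transcripts from GAL4-UAS reporters were quantified by fluorescent RT-PCR and capillary electrophoresis, with DMSO as negative control and baseline.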

[8] = biological target: human Retinoic Acid Receptor beta (RARb), RARB (gene 5915) (UniProt P10826); assay: ATG_RARb_TRANS: Attagene TRANS-FACTORIAL HepG2 Assay for human Retinoic Acid Receptor beta (AID 2283004)
Procedure, shortened: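 HepG2 cells transiently transfected with multiplexed GAL4-UAS reporter units expressing chimeric NR–Gal4 fusions; 24 h compound exposure. Reporter mRNA quantified by RT-PCR, 6-FAM labelling, HpaI digestion and capillary electrophoresis; gain-of-signal fitted against DMSO baseline.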

[9] = biological target: human RAR-related Orphan Receptor gamma (RORg), RORC (gene 6097) (UniProt P51449); assay: ATG_RORg_TRANS: Attagene TRANS-FACTORIAL HepG2 Assay for human RAR-related Orphan Receptor gamma (RORg) (AID 2283011)
Procedure, shortened: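 Readout: reporter transcript induction (RT-PCR, fluorescent primer extension, capillary electrophoresis) after 24 h compound exposure of transiently transfected HepG2 cells carrying a RORg-Gal4 chimera and GAL4-UAS reporters; DMSO served as baseline, with increasing signal fitted.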

[10] = biological target: human Thyroid Receptor alpha (THRa1), THRA (gene 7067) (UniProt P10827); assay: ATG_THRa1_TRANS: Attagene TRANS-FACTORIAL HepG2 Assay for human Thyroid Receptor alpha (THRa1) (AID 2283014)
Procedure, shortened: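 HepG2 cells transiently transfected with multiplexed GAL4-UAS reporter units for exogenous chimeric THRa1-Gal4; reporter mRNA measured 24 h after dosing by RT-PCR, 6-FAM labelling, HpaI digestion and capillary electrophoresis. Gain-of-signal fitted versus DMSO baseline.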

[11] = BSK_4H_Eotaxin3: BioMAP Diversity Plus: 4H Assay for Eotaxin 3 Biomarker Activity (AID 2283000; active = hit-call score of the fitted dose curve at least 0.9, where 1 is the maximum; inactive = score below 0.9;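 also: CCL26 protein level quantified by ELISA in parallel with SRB cytotoxicity check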); conditions: primary human endothelial cells (HUVEC); actives raise or lower the signal
Procedure, shortened: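 HUVEC, 24 h post-dose, ELISA for Eotaxin-3/CCL26. Gain or loss of signal fitted bidirectionally vs DMSO baseline.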

[12] = read-out: Intercellular Adhesion Molecule 1 (ICAM1), ICAM1 (gene 3383); assay: BSK_3C_ICAM1: BioMAP Diversity Plus: 3C Assay for Intercellular Adhesion Molecule 1 (ICAM1) Biomarker Activity (AID 2283003; active = hit-call score of the fitted dose curve at least 0.9, where 1 is the maximum; inactive = score below 0.9); conditions: primary human endothelial cells (HUVEC); actives raise or lower the signal
Procedure, shortened: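 Chemicals are dosed onto primary human umbilical vein endothelium (3C system). After 24 h, ICAM-1 is measured by ELISA, and responses are fitted bidirectionally relative to DMSO.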

[13] = BSK_3C_Proliferation: Cell Proliferation Assessment in the BioMAP Diversity Plus: 3C Assay (AID 2283006; active = hit-call score of the fitted dose curve at least 0.9, where 1 is the maximum; inactive = score below 0.9); conditions: primary human endothelial cells (HUVEC)
Procedure, shortened: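 Cells (human umbilical vein endothelial, sub-confluent) receive test chemical; after 48 h they are fixed in 10% trichloroacetic acid, stained with 0.1% SRB and read at 560 nm. Activity is referenced to DMSO, fitting increases and decreases.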

[14] = read-out: E-selectin (Homo sapiens) (UniProt P16581); assay: BSK_3C_Eselectin: BioMAP Diversity Plus: 3C Assay for Eselectin Biomarker Activity (AID 2283015; active = hit-call score of the fitted dose curve at least 0.9, where 1 is the maximum; inactive = score below 0.9;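 also: cell surface E-selectin protein quantified by ELISA 24 h after dosing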); conditions: primary human endothelial cells (HUVEC); actives raise or lower the signal
Procedure, shortened: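 Primary human umbilical vein endothelial cells (3C system) were dosed with chemical and cell-surface E-selectin measured by ELISA 24 h later. Bidirectional curve fitting used DMSO as negative control and baseline.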

[15] = read-out: Interleukin-1 alpha (IL1a), IL1A (gene 3552); assay: BSK_BE3C_IL1a: BioMAP Diversity Plus: BE3C Assay for Interleukin-1 alpha (IL1a) Biomarker Activity (AID 2283016; active = hit-call score of the fitted dose curve at least 0.9, where 1 is the maximum; inactive = score below 0.9); conditions: primary human bronchial epithelial cells; actives raise or lower the signal
Procedure, shortened: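 Signal from IL-1a ELISA, taken 24 h after chemical dosing of human bronchial epithelial cells, is compared with DMSO as baseline using bidirectional curve fitting.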

[16] = read-out: Monocyte Chemoattractant Protein-1 (MCP1), CCL2 (gene 6347); assay: BSK_3C_MCP1: BioMAP Diversity Plus: 3C Assay for Monocyte Chemoattractant Protein-1 (MCP1) Biomarker Activity (AID 2283017; active = hit-call score of the fitted dose curve at least 0.9, where 1 is the maximum; inactive = score below 0.9); conditions: primary human endothelial cells (HUVEC); actives raise or lower the signal
Procedure, shortened: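 Primary human umbilical vein endothelial cells (3C system) were exposed to test chemical for 24 h, after which MCP-1 was quantified by ELISA. Activity was fitted bidirectionally against DMSO as negative control and baseline.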

[17] = read-out: Monocyte Chemoattractant Protein-1 (MCP1), CCL2 (gene 6347); assay: BSK_4H_MCP1: BioMAP Diversity Plus: 4H Assay for Monocyte Chemoattractant Protein-1 (MCP1) Biomarker Activity (AID 2283018; active = hit-call score of the fitted dose curve at least 0.9, where 1 is the maximum; inactive = score below 0.9); conditions: primary human endothelial cells (HUVEC); actives raise or lower the signal
Procedure, shortened: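 Endothelial cells from umbilical vein were treated with test chemical, then after 24 h MCP-1 levels were quantified by ELISA; endpoint values came from bidirectional fitting with DMSO as baseline of activity.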

[18] = read-out: Human Leukocyte Antigen - DR isotype (HLADR), HLA-DRA (gene 3122); assay: BSK_3C_HLADR: BioMAP Diversity Plus: 3C Assay for Human Leukocyte Antigen - DR isotype (HLADR) Biomarker Activity (AID 2283019; active = hit-call score of the fitted dose curve at least 0.9, where 1 is the maximum; inactive = score below 0.9;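 also: ELISA of cell-surface HLA-DR on HUVEC 24 h after dosing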); conditions: primary human endothelial cells (HUVEC); actives raise or lower the signal
Procedure, shortened: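 Primary human umbilical vein endothelial cells (3C system) were dosed with compound and cell-surface HLA-DR was quantified by ELISA at 24 h. Activity was fitted bidirectionally against DMSO as negative control and baseline.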

[19] = biological target: Retinoic acid receptor alpha (Homo sapiens) (UniProt P10276); assay: ATG_RARa_TRANS: Attagene TRANS-FACTORIAL HepG2 Assay for human Retinoic Acid Receptor alpha (RARa) (AID 2283005)
Procedure, shortened: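 HepG2 cells transiently transfected with multiple reporter units expressing chimeric RARα-GAL4 fusion, with GAL4-UAS-driven reporters. After 24 h compound exposure, reporter mRNA induction quantified by RT-PCR and capillary electrophoresis with fluorescent labeling; gain-of-signal fitted relative to DMSO control.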

[20] = biological target: human Retinoic Acid Receptor gamma (RARg), RARG (gene 5916) (UniProt P13631); assay: ATG_RARg_TRANS: Attagene TRANS-FACTORIAL HepG2 Assay for human Retinoic Acid Receptor gamma (RARg) (AID 2283009);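 as to AC50: AC50 is for reporter induction above DMSO meaning RARg activation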
Procedure, shortened: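 TRANS format measured activity of exogenous NR-GAL4 fusion (RARg) in transfected HepG2 liver cells after 24 h dosing. Induced reporter RNA was detected by RT-PCR/capillary electrophoresis fluorescence, analysed in the positive direction against DMSO.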

Measured: AC50

Chain of human RAR-related Orphan Receptor beta (RORb), RORB (gene 6096) (Q92753 whole entry, looked up, the tested form may be a part): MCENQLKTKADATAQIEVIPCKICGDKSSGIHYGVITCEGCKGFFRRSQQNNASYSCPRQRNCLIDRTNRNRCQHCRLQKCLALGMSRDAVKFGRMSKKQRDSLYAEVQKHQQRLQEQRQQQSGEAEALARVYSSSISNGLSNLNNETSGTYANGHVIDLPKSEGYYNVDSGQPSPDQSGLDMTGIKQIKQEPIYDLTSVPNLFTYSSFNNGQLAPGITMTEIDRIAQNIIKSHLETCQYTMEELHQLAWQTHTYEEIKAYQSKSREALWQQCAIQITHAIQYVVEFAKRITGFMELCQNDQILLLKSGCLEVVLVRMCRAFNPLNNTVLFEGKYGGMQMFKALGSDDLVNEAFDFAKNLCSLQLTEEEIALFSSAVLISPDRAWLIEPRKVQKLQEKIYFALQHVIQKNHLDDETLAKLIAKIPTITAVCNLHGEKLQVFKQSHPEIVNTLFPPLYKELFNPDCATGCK
Chain of human Peroxisome Proliferator-activated Receptor alpha (PPARa), PPARA (gene 5465) (Q07869 whole entry, looked up): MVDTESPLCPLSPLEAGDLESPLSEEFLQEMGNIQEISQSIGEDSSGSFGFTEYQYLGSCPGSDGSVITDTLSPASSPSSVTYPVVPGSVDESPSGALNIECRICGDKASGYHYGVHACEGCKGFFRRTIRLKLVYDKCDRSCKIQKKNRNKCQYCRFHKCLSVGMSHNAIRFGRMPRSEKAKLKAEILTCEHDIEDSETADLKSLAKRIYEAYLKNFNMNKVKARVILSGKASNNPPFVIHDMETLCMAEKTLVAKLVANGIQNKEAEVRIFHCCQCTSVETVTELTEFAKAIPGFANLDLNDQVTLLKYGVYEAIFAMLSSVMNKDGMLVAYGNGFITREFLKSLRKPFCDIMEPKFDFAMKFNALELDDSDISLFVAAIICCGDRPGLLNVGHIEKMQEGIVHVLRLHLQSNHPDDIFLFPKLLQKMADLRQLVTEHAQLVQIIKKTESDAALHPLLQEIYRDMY
Chain of E-selectin (Homo sapiens) (P16581 whole entry, looked up): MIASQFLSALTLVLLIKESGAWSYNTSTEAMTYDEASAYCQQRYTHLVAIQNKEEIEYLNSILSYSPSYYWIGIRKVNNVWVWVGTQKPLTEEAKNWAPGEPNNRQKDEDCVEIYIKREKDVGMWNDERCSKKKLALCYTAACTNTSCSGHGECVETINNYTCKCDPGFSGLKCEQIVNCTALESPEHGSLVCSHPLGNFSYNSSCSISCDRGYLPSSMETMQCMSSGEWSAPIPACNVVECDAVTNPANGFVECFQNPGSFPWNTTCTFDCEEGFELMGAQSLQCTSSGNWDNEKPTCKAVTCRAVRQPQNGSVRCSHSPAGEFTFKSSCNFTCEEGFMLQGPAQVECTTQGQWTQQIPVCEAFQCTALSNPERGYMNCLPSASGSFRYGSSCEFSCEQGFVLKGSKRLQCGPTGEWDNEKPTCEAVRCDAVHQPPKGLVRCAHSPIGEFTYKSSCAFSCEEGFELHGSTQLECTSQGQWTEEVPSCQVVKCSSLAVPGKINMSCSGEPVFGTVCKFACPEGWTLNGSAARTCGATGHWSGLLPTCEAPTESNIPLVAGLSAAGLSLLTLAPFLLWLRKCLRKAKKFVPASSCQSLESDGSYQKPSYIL
Chain of human Peroxisome Proliferator-activated Receptor delta (PPARd), PPARD (gene 5467) (Q03181 whole entry, looked up, the tested form may be a part): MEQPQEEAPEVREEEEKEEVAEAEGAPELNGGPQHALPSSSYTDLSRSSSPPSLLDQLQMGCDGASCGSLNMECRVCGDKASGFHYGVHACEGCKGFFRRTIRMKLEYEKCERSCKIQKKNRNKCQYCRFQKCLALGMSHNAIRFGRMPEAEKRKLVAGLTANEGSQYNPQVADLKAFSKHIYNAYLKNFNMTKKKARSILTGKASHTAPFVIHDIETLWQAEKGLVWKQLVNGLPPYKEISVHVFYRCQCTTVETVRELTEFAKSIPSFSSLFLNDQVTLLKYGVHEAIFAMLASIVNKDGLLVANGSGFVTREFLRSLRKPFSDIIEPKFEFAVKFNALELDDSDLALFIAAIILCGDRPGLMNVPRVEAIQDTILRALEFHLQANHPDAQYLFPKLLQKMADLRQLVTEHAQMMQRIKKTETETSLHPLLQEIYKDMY
Chain of Nuclear receptor subfamily 1 group I member 2 (Homo sapiens) (O75469 whole entry, looked up, the tested form may be a part): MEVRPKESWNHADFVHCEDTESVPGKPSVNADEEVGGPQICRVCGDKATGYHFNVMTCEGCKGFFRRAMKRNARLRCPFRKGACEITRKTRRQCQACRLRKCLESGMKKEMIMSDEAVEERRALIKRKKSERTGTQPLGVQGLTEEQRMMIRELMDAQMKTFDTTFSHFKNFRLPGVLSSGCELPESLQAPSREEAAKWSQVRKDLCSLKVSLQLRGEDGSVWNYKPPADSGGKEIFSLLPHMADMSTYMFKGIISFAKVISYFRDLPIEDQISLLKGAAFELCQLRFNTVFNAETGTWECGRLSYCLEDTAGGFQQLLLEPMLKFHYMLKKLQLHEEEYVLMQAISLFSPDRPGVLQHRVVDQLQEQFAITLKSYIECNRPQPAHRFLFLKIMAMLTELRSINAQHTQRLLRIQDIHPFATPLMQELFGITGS
Chain of Retinoic acid receptor RXR-alpha (Homo sapiens) (P19793 whole entry, looked up, the tested form may be a part): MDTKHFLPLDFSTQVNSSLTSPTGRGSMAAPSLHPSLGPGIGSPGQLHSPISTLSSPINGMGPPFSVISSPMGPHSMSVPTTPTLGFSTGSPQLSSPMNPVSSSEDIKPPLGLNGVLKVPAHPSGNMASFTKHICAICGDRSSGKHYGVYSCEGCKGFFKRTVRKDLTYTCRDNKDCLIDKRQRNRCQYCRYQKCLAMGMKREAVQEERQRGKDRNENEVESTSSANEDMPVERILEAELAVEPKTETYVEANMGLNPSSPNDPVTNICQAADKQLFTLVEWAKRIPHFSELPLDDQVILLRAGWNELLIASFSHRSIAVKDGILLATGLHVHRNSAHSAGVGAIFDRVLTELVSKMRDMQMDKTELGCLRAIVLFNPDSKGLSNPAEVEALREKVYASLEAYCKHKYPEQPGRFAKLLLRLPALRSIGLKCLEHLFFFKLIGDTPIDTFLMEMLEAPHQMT
Chain of Peroxisome proliferator-activated receptor gamma (Homo sapiens) (P37231 whole entry, looked up, the tested form may be a part): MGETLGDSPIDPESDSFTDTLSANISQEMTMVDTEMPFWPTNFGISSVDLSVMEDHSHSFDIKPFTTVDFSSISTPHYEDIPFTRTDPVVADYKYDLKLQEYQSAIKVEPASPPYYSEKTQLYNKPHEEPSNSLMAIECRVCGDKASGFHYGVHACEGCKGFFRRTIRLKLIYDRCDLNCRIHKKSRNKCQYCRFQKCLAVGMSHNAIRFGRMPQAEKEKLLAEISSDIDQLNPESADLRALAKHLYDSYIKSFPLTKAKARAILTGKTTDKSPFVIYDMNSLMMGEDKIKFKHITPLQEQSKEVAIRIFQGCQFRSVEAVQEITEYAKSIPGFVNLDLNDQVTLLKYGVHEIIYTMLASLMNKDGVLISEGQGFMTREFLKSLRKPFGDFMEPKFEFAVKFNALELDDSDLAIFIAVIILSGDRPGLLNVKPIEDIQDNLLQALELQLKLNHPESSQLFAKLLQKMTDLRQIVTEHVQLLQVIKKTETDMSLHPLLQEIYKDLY
Chain of human Retinoid X Receptor beta (RXRb), RXRB (gene 6257) (P28702 whole entry, looked up, the tested form may be a part): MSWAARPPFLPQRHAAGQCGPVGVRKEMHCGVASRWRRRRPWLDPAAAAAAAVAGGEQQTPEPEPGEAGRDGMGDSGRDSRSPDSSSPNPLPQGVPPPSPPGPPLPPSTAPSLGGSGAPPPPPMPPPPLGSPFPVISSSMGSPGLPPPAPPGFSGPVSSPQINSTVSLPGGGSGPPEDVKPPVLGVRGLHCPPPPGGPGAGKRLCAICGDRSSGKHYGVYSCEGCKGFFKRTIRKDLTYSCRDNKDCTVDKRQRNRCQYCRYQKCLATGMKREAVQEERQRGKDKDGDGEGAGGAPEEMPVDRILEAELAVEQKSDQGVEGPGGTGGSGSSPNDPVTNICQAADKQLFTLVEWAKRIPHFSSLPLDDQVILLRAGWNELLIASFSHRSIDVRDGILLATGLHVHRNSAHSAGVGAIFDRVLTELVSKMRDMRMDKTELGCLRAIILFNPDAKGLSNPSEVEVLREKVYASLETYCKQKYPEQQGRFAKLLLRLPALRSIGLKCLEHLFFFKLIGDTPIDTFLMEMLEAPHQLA
Chain of human RAR-related Orphan Receptor gamma (RORg), RORC (gene 6097) (P51449 whole entry, looked up, the tested form may be a part): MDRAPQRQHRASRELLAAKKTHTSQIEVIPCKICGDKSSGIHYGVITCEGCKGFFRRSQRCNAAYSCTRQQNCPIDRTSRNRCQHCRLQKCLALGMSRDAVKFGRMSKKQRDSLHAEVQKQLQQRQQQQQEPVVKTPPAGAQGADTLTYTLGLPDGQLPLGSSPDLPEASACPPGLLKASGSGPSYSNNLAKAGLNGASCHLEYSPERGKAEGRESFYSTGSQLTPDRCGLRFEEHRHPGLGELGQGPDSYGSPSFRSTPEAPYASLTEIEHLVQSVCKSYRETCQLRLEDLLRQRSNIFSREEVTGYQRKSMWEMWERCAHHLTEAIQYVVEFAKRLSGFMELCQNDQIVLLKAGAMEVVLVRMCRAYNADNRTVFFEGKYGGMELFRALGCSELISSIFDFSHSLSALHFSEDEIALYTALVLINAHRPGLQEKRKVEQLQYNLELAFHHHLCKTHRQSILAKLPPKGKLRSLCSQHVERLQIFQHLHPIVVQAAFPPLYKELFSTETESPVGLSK
Chain of human Retinoic Acid Receptor gamma (RARg), RARG (gene 5916) (P13631 whole entry, looked up, the tested form may be a part): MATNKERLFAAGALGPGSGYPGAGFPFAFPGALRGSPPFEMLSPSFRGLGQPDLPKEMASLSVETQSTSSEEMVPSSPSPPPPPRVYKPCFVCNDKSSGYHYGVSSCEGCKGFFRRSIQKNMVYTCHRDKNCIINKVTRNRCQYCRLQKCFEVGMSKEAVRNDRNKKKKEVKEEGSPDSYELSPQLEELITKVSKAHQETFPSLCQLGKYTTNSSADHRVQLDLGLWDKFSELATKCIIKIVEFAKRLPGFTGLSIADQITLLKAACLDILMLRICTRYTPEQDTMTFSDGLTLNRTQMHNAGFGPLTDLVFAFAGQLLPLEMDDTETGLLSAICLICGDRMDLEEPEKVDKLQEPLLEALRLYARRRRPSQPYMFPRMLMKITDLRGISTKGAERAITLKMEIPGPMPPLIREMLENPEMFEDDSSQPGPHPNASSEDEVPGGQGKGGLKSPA

CCC(=O)OC(C)(C)C1CC=C(C)CC1 (centres undefined)
active: [4] 33.1 µM
inactive: [1] | [2] | [3] | [5] | [6] | [7]

CCO[Si](CC)(OCC)OCC
inactive: [1] | [2] | [8] | [9]

CCCCOCC(C)OCC(C)O (centres undefined)
inactive: [1] | [2] | [3] | [4] | [5] | [9] | [10]

O=C(O)C(F)(F)C(F)(F)C(F)(F)C(F)(F)C(F)(F)C(F)(F)C(F)(F)C(F)F
inactive: [11] | [12] | [13] | [14] | [15] | [16] | [17] | [18]

CN1CCc2cccc3c2[C@H]1Cc1ccc(O)c(O)c1-3
inactive: [1] | [2] | [8] | [19] | [4] | [6] | [7]
active: [3] 12 µM | [20] 0.775 µM

CCCCCCCCCCCCOCCOS(=O)(=O)O
inactive: [2] | [4]
active: [1] 9.73 µM | [3] 18.7 µM

CCCCC1CCCCC(=O)O1 (centres undefined)
active: [3] 47.4 µM
inactive: [1] | [2] | [19] | [4] | [20] | [5] | [6]

CC=CC(=O)C1=C(C)C=CCC1(C)C
not listed: [1] | [2] | [5] | [6] | [8] | [10] | [19] | [20]
inactive: all other assays above
